Assay outcomes deposited in PubChem BioAssay by National Center for Advancing Translational Sciences (NCATS).
HSD17B inhib: inhibitors of human HSD17B10 dehydrogenase | recombinant HSD17B10, NADH fluorescence kinetic | actives 7.6% (n = 75,000) | Potency, µM (series often up to 57.1 µM), inactives show at the top dose activity change, negative = inhibition, most hits filed as inhibitors | AID 893;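 note: the protocol describes HADH2 (HSD17B10) and not the HSD17B4 of the title; nearly all actives have a fitted effect of over 70% in size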
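Enzyme plus compound, 15 min room temperature; substrate mix added (NAD+ 1 mM, beta-hydroxybutyryl-CoA 90 uM final); plates read kinetically for NADH fluorescence. HADH2 was His-tagged, E. coli-derived, 20 nM.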
FLuc inh: blocks Photinus pyralis firefly luciferase activity; P08659; purified firefly luciferase, luminescence, 8 min; Potency, µM (doses to about 57.1 µM), inactives show at the top dose activity change, negative = inhibition, usual class: inhibitors; actives 2.2% (n = 72,000); note: nearly all actives have a fitted effect of over 40% in size
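Luminescence read-out after 8 min at room temperature; enzyme reaction used luciferin plus 10 uM ATP (linear range) in imidazole buffer pH 7.2 with KCl, MgCl2, Tween 20 and BSA. Each sample was run as a titration.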
15-hLO inh: 15-hLO (ALOX15) enzyme inhibition; actives 1.4% (n = 74,000); Potency, µM (titrated, usually from 57.1 µM), for the others: top-dose activity change, negative = inhibition, most hits filed as inhibitors; purified 15hLO-1, xylenol orange hydroperoxide absorbance; P16050; note: nearly all actives have a fitted effect of over 55% in size
Target sequence (P16050 whole entry, looked up): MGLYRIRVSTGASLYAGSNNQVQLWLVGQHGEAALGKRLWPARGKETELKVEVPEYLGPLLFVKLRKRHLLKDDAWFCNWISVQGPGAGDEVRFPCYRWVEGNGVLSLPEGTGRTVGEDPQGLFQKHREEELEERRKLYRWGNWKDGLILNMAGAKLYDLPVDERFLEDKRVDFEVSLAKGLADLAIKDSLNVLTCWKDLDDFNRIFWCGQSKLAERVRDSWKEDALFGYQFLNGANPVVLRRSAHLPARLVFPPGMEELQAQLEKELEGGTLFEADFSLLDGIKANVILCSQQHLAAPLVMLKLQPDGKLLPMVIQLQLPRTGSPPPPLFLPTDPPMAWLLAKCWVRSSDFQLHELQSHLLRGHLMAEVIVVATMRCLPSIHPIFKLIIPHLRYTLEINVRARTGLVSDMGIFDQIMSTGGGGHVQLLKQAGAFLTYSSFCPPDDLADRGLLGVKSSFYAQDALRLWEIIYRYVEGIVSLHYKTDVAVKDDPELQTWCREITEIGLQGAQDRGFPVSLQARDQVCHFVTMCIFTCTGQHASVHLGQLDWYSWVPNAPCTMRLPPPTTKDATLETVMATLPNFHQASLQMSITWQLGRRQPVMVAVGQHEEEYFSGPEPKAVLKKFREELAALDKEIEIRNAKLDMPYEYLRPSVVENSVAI
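Purified human 15hLO-1 (40 nM final) in 25 mM Hepes pH 7.5, 0.01% Triton X-100 was preincubated with compound 15 min at room temperature, then reacted 6 min with 50 uM arachidonic acid; hydroperoxide detected by Fe-XO, 573/405 nm absorbance ratio.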
ERK AVP inh: inhibitors of vasopressin-stimulated ERK signaling pathway; HEK293-V1b, vasopressin-stimulated pERK AlphaScreen; Potency, µM (series often up to 57.5 µM), for the others: at the top dose activity, negative = inhibition, actives largely listed as inhibitors; actives 0.99% (n = 72,000); note: nearly all actives have a fitted effect of over 55% in size
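Phosphorylated ERK1/2 detected via AlphaScreen bead proximity in lysates of V1b-expressing HEK293 cells given 25 nM vasopressin for 5 min after 30 min compound exposure (37 °C). AC50 from Hill equation; basal DMSO 0%, vasopressin 100%.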
PK Bst: pyruvate kinase (B. stearothermophilus) modulation; purified pyruvate kinase, luminescence ATP production; ribose 5-phosphate activator present at AC10; Potency, µM; actives 1.2% (n = 51,000); AID 361; in the data active = potency below about 11 µM; inconclusive = mostly about 12 µM to 25 µM;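 the screen sought inhibitors and activators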;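 note: scaled between full activation by ribose 5 phosphate and full inhibition by luteolin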
HADH2 inh: inhibitors of human HADH2 dehydrogenase; Q99714; Potency, µM (highest dose often 57.1 µM), for the others: top-dose activity change, negative = inhibition, usual class: inhibitors; actives 3.4% (n = 73,000); recombinant HADH2, NADH fluorescence, beta-hydroxybutyryl-CoA; AID 886; note: nearly all actives have a fitted effect of over 60% in size
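20 nM HADH2 + cpd, 15 min RT; add 1 mM NAD+/90 uM beta-hydroxybutyryl-CoA; kinetic fluorescence 360/450 nm, 4 min. Tris-HCl pH 9.0, 0.01% Tween-20.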
An asterisk follows results filed as active; ? = inconclusive; / = no result given; ! = a repeat was not active; [ ] = remark or other dose. Most compounds without a hit are left out; they make up all but 11% or so of the library. Unless noted, calls come from the whole dose curve; as a rule, active = well fitted curve in the direction sought with a large enough effect; inconclusive = small, poorly fitted or top-dose-only effect, or another doubt; inactive = no such curve, though single readings can be large; an effect the other way counts as inactive or inconclusive. Unless noted, % is set by controls: 0 for no effect and ±100 for the full control effect; potency is the fitted concentration of half-maximal effect.

SMILES | HSD17B inhib | FLuc inh | 15-hLO inh | ERK AVP inh | PK Bst | HADH2 inh
Cc1nc2cc(C(=O)N3CCC4(CC3)OCCO4)ccc2n1-c1cccc(F)c1 | 10% | 1% | 3% | -5% | >57 | 8%
CC(C)CNCCc1ccccn1 | 0%[11.4 µM] | 0%[11.4 µM] | -1%[11.4 µM] | -8%[11.5 µM] | / | 4%[11.4 µM]
CN(C)CCCc1c[nH]c2ccccc12 | 12%[11.4 µM] | 0%[11.4 µM] | 6%[11.4 µM] | 17%[11.5 µM] | / | 6%[11.4 µM]
C[C@]1(O)CC[C@H]2[C@@H]3[C@@H](O)CC4=CC(=O)CC[C@@]4(C)[C@H]3CC[C@]21C | 2%[11.4 µM] | 1%[11.4 µM] | 4%[11.4 µM] | -2%[11.5 µM] | / | 4%[11.4 µM]
CCOc1cc(C=O)ccc1O | -6% | / | 8% | -1% | / | -11%
CN1CC=C(c2c[nH]c3ccccc23)CC1 | 32µM* | -4% | 0.63µM* | 1% | / | -23%
CCOC(=O)C(C)Oc1cc(C)cc2oc(=O)c3c(c12)CCCC3 (centres undefined) | 25µM* | 2% | ? | 13% | >57 | 31%
CCN1C[C@]2(C)CC[C@@H](O)[C@]34[C@@H]5CC6[C@@H](OC)C[C@@](O)([C@H]5[C@@H]6O)[C@@H](C[C@@H]23)[C@H]14 | 2% | -2% | 6% | -5% | / | -11%
NNCc1cccc(O)c1 | -9% | 32µM* | ? | ? | / | -21%
Clc1ccc(C(c2ccccc2Cl)C(Cl)(Cl)Cl)cc1 (centres undefined) | -2% | / | -9% | 14% | / | -4%
CC1=NCCc2c1[nH]c1cc(O)ccc21 | 32µM* | -2%[11.4 µM] | -1%[25.6 µM] | 3% | / | 0%
O=C(c1cc2c(s1)-c1ccccc1OC2)N1CCC2(CC1)OCCO2 | 32µM* | / | -3% | / | / | 32µM*
ClCC[N+]12CC[N+](CCCl)(CC1)C2 (tested in a mixture with another compound) | 6%[11.4 µM] | 2%[11.4 µM] | 23%[11.4 µM] | -6%[11.5 µM] | / | -2%[11.4 µM]
CN(C)CS/C(N)=N/[C@H](O)C(Cl)(Cl)Cl | -17%[11.4 µM] | 4%[11.4 µM] | -16%[11.4 µM] | 4%[11.5 µM] | / | ?
c1ccc2c(c1)Nc1ccccc1S2 | -8% | / | 6.3µM* | -3% | / | 6%
COc1cc2c(cc1OC)[C@@]13CCN4C=C5CCO[C@H]6CC(=O)N2[C@@H]1[C@@H]6[C@H]5C[C@H]43 | 11%[11.4 µM] | 2%[11.4 µM] | 13%[11.4 µM] | -1%[11.5 µM] | / | 0%[11.4 µM]
COc1cc(-c2ccc(N)c(OC)c2)ccc1N | -27% | / | 1% | -27% | / | 32µM*
CN(N=O)c1ccc(O)c(O)c1 | 4µM* | -4% | 16µM* | -7% | / | 1.6µM*
C=CCN1CC[C@]23c4c5ccc(O)c4O[C@@H]2C(=O)CC[C@@]3(O)[C@H]1C5 | 3% | 2% | -6% | 6% | / | -1%
C[C@H](CCC(=O)O)[C@H]1CC[C@H]2[C@@H]3CC[C@@H]4C[C@H](O)CC[C@]4(C)[C@H]3CC[C@]12C | ? | / | -13% | 40µM* | / | 10%
Cn1c(C(=O)N2CCC3(CC2)OCCO3)cc2c(=O)n(C)c3ccccc3c21 | -5% | 1% | 5% | -21% | >57 | 6%
O=C(O)CN1CCN(CC(=O)O)CC(=O)[O][Hg][O]C(=O)C1 | 0.16µM* | -11%[11.4 µM] | 0.16µM* | -20%[11.5 µM] | / | 2µM*
COc1cc2c(cc1OC)-c1c(O)c(OC)cc3c1[C@H](C2)N(C)CC3 | 32µM* | / | ? | ? | / | /
C[C@H]1CC[C@@]2(NC1)O[C@@H]1C[C@@H]3[C@@H]4CC=C5C[C@@H](O)CC[C@]5(C)[C@@H]4CC[C@]3(C)[C@H]1[C@@H]2C | 8%[11.4 µM] | 1%[11.4 µM] | 30%[11.4 µM] | 12%[11.5 µM] | / | 4%[11.4 µM]
CC(C)OC(=O)c1c(N)n(CC2CCCO2)c2nc3ccccc3nc12 (centres undefined) | 32µM* | -1% | -18% | 5% | >57 | 7.9µM*
COc1ccc(C(=O)Nc2ccccc2C(=O)NC(C(=O)NCc2ccco2)C(C)C)cc1 (centres undefined) | 10µM* | -1% | -3% | 12% | >57 | 20%
COc1ccc(CCN)cc1O | 5% | -4% | -3% | -8% | / | -5%
Cc1onc(-c2ccccc2)c1C(=O)N1CCC2(CC1)OCCO2 | 5% | 5% | 1% | 2% | >57 | 2%
